From PubChem BioAssay (EPA / NIEHS)
Inconclusive results are not listed. The source made the active and inactive calls. The calls were made as follows, unless noted: active = hit-call score of the fitted dose curve at least 0.9, where 1 is the maximum; inconclusive = response in the unintended direction; inactive = score below 0.9.

Tests used:
[1] = read-out: Interleukin-8 (IL8), CXCL8 (gene 3576); experiment: BSK_3C_IL8: BioMAP Diversity Plus: 3C Assay for Interleukin-8 (IL8) Biomarker Activity (AID 2283020; active = hit-call score of the fitted dose curve at least 0.9, where 1 is the maximum; inactive = score below 0.9); details: primary human endothelial cells (HUVEC); actives raise or lower the signal
Method in brief: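 Primary human umbilical vein endothelial cells (3C system) were exposed to test chemical for 24 h, then IL-8 was quantified by ELISA. Responses were fitted bidirectionally against DMSO vehicle as baseline.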

[2] = read-out: Pselectin, SELP (gene 6403); experiment: BSK_4H_Pselectin: BioMAP Diversity Plus: 4H Assay for Pselectin Biomarker Activity (AID 2283026; active = hit-call score of the fitted dose curve at least 0.9, where 1 is the maximum; inactive = score below 0.9); details: primary human endothelial cells (HUVEC); actives raise or lower the signal
Method in brief: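 Primary human umbilical vein endothelial cells were exposed to test chemical for 24 h, then cell-surface P-selectin was quantified by ELISA. Activity was fitted bidirectionally against DMSO as negative control and baseline.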

[3] = read-out: Macrophage colony-stimulating factor (MCSF), CSF1 (gene 1435); experiment: BSK_CASM3C_MCSF: BioMAP Diversity Plus: CASM3C Assay for Macrophage colony-stimulating factor (MCSF) Biomarker Activity (AID 2283044; active = hit-call score of the fitted dose curve at least 0.9, where 1 is the maximum; inactive = score below 0.9;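 also: M-CSF protein amount quantified by ELISA after 24 h exposure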); details: primary human coronary artery smooth muscle cells; actives raise or lower the signal
[4] = read-out: Low-density lipoprotein receptor (LDLR), LDLR (gene 3949); experiment: BSK_CASM3C_LDLR: BioMAP Diversity Plus: CASM3C Assay for Low-density lipoprotein receptor (LDLR) Biomarker Activity (AID 2283045; active = hit-call score of the fitted dose curve at least 0.9, where 1 is the maximum; inactive = score below 0.9;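 also: LDLR protein level on the cell surface quantified by ELISA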); details: primary human coronary artery smooth muscle cells; actives raise or lower the signal
[5] = read-out: Monokine induced gamma interferon (MIG), CXCL9 (gene 4283); experiment: BSK_CASM3C_MIG: BioMAP Diversity Plus: CASM3C Assay for Monokine induced gamma interferon (MIG) Biomarker Activity (AID 2283048; active = hit-call score of the fitted dose curve at least 0.9, where 1 is the maximum; inactive = score below 0.9;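 also: MIG protein level measured by ELISA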); details: primary human coronary artery smooth muscle cells; actives raise or lower the signal
[6] = read-out: serum amyloid A (SAA), SAA1 (gene 6288); experiment: BSK_CASM3C_SAA: BioMAP Diversity Plus: CASM3C Assay for serum amyloid A (SAA) Biomarker Activity (AID 2283049; active = hit-call score of the fitted dose curve at least 0.9, where 1 is the maximum; inactive = score below 0.9;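 also: SAA protein level quantified by ELISA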); details: primary human coronary artery smooth muscle cells; actives raise or lower the signal
[7] = target: Estrogen receptor beta (Homo sapiens) (UniProt Q92731); experiment: OT_ER_ERbERb_0480: Odyssey Thera (OT) 8-hour HEK293T Protein-Complementation Assay for Estrogen Receptor-beta/-beta Homodimer (AID 2283357);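 also: active means signal gain over DMSO baseline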
Estrogen receptor beta (Homo sapiens), sequence (Q92731 whole entry, looked up, the tested form may be a part): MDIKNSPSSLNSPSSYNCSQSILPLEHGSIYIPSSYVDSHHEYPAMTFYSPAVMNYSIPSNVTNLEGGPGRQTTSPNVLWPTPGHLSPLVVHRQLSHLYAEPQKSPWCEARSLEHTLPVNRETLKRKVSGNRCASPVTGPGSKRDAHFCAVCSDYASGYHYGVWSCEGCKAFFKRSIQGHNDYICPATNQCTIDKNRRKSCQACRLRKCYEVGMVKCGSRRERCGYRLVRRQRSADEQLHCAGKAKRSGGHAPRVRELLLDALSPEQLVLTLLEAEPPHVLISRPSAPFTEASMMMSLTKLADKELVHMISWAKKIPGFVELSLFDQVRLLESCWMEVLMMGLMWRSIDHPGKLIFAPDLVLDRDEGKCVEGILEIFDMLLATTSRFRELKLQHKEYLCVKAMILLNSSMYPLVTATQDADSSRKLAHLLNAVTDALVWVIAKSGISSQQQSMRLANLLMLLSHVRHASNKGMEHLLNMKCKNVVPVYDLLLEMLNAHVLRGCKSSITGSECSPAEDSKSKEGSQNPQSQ
Method in brief: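 Readout: increase in mean fluorescence intensity (nucleus for agonists; nucleus plus cytoplasm for antagonists) relative to DMSO, from a reporter-fragment complementation of human ER-beta LBD homodimer in HEK293T cells dosed 8 hours.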

[8] = target: Estrogen receptor beta (Homo sapiens) (UniProt Q92731); experiment: OT_ER_ERbERb_1440: Odyssey Thera (OT) 24-hour HEK293T Protein-Complementation Assay for Estrogen Receptor-beta/-beta Homodimer (AID 2283380);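 also: fluorescence gain from ER beta LBD homodimer complementation read by laser scanning cytometry; scored as signal increase over DMSO baseline for both agonists and antagonists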
Method in brief: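 HEK293T cells stably expressing human ER-beta LBD (aa 310-547) PCA homodimer pair, dosed 24 h; formaldehyde-fixed, Draq5-stained. Readout: increase in nuclear (agonist) or nuclear plus cytoplasmic (antagonist) fluorescence intensity versus DMSO, gain-of-signal fitting.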

[9] = target: Retinoic acid receptor RXR-alpha (Homo sapiens) (UniProt P19793); experiment: OT_NURR1_NURR1RXRa_0480: Odyssey Thera (OT) 8-hour HEK293T Protein Complementation Assay for Nurr1/retinoid X receptor (RXR) (AID 2283385)
Retinoic acid receptor RXR-alpha (Homo sapiens), sequence (P19793 whole entry, looked up, the tested form may be a part): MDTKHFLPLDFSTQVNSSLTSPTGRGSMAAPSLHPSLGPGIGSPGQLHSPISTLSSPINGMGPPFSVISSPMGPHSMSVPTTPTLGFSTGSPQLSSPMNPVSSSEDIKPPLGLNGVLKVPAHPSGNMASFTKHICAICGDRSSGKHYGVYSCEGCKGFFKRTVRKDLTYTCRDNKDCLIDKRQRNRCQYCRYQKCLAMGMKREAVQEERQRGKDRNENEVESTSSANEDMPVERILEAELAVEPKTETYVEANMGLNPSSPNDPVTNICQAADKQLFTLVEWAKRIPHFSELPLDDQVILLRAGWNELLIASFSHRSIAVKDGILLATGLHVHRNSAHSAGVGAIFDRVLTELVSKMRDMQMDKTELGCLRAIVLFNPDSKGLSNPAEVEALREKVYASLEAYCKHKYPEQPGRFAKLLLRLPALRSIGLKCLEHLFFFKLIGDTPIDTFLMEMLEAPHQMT
Method in brief: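 HEK293T cells expressing Nurr1 and RXRα fused to reporter fragments were dosed with compound for 8 hours. Complex formation was read as fluorescence intensity and analysed as gain of signal against DMSO as baseline.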

[10] = target: Peroxisome proliferator-activated receptor gamma (Homo sapiens) (UniProt P37231); experiment: OT_PPARg_PPARgSRC1_0480: Odyssey Thera (OT) 8-hour Protein-Complementation Assay for Peroxisome Proliferator-activated Receptor Gamma / SRC-1 Co-activator (AID 2283387)
Peroxisome proliferator-activated receptor gamma (Homo sapiens), sequence (P37231 whole entry, looked up, the tested form may be a part): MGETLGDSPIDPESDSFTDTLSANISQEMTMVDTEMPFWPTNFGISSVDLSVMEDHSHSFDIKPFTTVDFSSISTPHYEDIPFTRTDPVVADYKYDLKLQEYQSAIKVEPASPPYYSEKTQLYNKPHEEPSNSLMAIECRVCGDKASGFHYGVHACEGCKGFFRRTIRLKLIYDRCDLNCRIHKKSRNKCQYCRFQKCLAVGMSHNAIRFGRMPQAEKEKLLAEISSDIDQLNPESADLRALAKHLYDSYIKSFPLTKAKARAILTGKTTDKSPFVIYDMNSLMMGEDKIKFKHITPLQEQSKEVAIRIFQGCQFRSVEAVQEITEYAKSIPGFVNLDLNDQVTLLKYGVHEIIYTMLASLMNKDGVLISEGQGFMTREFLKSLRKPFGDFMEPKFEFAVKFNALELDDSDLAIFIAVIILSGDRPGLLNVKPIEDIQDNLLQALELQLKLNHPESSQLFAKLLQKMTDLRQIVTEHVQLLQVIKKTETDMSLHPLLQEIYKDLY
Method in brief: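 Split-YFP (IFP1/IFP2) PPARg/SRC-1 reporter, HEK293T, 37 °C, 5% CO2; 8 h compound; formaldehyde fix + Draq5; high-content imaging, N/C ratio, ≥350 cells/image, positive direction vs DMSO.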

[11] = target: Peroxisome proliferator-activated receptor gamma (Homo sapiens) (UniProt P37231); experiment: OT_PPARg_PPARgSRC1_1440: Odyssey Thera (OT) 24-hour Protein-Complementation Assay for Peroxisome Proliferator-activated Receptor Gamma/ SRC-1 Co-activator (AID 2283388)
Method in brief: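 HEK293T transiently transfected with PPARg/SRC-1 split-Venus YFP fusions 48 h before dosing, then treated 24 h at 37C. Fixed cells imaged; nuclear/cytoplasmic 488 nm fluorescence ratio, gain of signal versus DMSO.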

[12] = ACEA_AR_antagonist_AUC_viability: ACEA Biosciences xCELLigence Real-Time Cell Analysis on Androgen Receptor Antagonism for Viability (AID 2283776);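 also: 22Rv1 human prostate cancer cells growing on impedance electrode plates; area under impedance growth curve at 80 h after dosing as viability; hits lower the growth signal relative to DMSO meaning cytotoxicity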
Method in brief: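 Viability endpoint from label-free cell-index monitoring: 22Rv1 cultures treated with an eight-point 1:4 dilution series starting at 100 uM final, AUC at 80 h fitted against DMSO.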

[13] = ACEA_ER_AUC_viability: ACEA Biosciences xCELLigence Real-Time Cell Analysis on Estrogen Receptor Agonism for Viability (AID 2283782);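 also: continuous compound exposure with impedance area under curve over 80 h; hit means loss of impedance signal meaning reduced cell growth or viability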
Method in brief: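 T-47D human breast cells in phenol red-free RPMI1640 with 10% charcoal-stripped FBS were dosed with an 8-point 1:4 dilution series from 100 uM top final concentration, in duplicate. Impedance-based growth was followed for 80 h; AUC analysed versus DMSO.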

[14] = target: human Retinoic Acid Receptor beta (RARb), RARB (gene 5915) (UniProt P10826); experiment: ATG_RARb_TRANS: Attagene TRANS-FACTORIAL HepG2 Assay for human Retinoic Acid Receptor beta (AID 2283004)
human Retinoic Acid Receptor beta (RARb), RARB (gene 5915), sequence (P10826 whole entry, looked up, the tested form may be a part): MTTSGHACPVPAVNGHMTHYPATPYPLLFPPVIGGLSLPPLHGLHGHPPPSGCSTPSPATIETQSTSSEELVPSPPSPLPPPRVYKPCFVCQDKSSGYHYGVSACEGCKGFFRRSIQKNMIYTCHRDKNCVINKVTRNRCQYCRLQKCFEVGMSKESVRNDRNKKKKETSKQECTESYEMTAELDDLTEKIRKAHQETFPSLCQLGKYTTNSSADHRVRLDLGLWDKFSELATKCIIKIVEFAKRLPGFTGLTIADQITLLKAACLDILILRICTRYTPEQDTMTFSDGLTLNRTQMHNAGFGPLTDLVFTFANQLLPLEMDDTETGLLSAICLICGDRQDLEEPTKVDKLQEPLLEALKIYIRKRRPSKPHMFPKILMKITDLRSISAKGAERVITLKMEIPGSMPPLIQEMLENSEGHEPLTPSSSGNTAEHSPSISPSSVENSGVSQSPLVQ
Method in brief: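 HepG2 cells were transiently transfected with GAL4-UAS reporter units that report activity of exogenous chimeric NR-Gal4 proteins, then exposed to compound for 24 h. Reporter mRNA was quantified by RT-PCR with capillary electrophoresis fluorescence, as gain of signal over DMSO.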

[15] = target: human Retinoic Acid Receptor gamma (RARg), RARG (gene 5916) (UniProt P13631); experiment: ATG_RARg_TRANS: Attagene TRANS-FACTORIAL HepG2 Assay for human Retinoic Acid Receptor gamma (RARg) (AID 2283009)
human Retinoic Acid Receptor gamma (RARg), RARG (gene 5916), sequence (P13631 whole entry, looked up, the tested form may be a part): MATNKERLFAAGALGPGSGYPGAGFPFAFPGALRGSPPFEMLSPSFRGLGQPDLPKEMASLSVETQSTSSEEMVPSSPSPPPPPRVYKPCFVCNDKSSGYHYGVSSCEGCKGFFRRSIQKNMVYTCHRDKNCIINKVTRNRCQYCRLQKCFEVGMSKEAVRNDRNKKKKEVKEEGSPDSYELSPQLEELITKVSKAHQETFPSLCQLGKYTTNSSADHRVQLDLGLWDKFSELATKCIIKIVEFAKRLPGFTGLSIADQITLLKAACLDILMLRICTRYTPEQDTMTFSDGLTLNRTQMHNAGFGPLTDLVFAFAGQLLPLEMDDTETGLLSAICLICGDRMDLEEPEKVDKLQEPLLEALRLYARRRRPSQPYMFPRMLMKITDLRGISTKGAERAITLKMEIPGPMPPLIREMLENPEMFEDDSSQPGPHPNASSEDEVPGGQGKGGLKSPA
Method in brief: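 HepG2 cells transiently transfected with multiplexed reporter units expressing chimeric RARg-GAL4 and GAL4-UAS-driven reporters; 24 h compound exposure. Reporter mRNA quantified by RT-PCR with fluorescent labelling and capillary electrophoresis; gain-of-signal fitted relative to DMSO baseline.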

[16] = ATG_ERE_CIS: Attagene CIS-FACTORIAL HepG2 Assay for Estrogen Response Element (ERE) (AID 2282940; active = hit-call score of the fitted dose curve at least 0.9, where 1 is the maximum; inactive = score below 0.9); details: HepG2 ERE cis-reporter, Attagene RNA transcript; actives raise or lower the signal
Method in brief: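 HepG2, transient cis-reporter units, 24 h exposure. RNA isolated, oligo(dT) RT, reporter-specific PCR, FAM extension, HpaI cut, CE detection. Gain/loss-of-signal vs DMSO.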

[17] = target: Steroid hormone receptor ERR1 (Homo sapiens) (UniProt P11474); experiment: ATG_ERRa_TRANS: Attagene TRANS-FACTORIAL HepG2 Assay for human Estrogen-Related Receptor alpha (ERRa) (AID 2282971); details: HepG2 Attagene TRANS reporter, ERRa transactivation
Steroid hormone receptor ERR1 (Homo sapiens), sequence (P11474 whole entry, looked up, the tested form may be a part): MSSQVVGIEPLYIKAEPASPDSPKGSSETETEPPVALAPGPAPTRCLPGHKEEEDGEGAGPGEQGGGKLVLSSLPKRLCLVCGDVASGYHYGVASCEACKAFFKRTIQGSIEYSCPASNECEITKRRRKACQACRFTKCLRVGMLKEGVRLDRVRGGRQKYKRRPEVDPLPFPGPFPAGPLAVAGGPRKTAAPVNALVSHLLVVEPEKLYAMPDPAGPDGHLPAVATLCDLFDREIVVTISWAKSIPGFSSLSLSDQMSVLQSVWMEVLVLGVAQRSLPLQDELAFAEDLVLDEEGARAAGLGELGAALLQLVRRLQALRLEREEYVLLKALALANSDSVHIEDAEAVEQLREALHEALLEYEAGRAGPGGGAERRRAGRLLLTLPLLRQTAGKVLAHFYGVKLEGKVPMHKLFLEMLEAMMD
Method in brief: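 HepG2 cells transiently transfected with GAL4-UAS reporter units and chimeric NR-Gal4 constructs; after 24 hour compound incubation, reporter mRNA quantified by RT-PCR, fluorescent labelling and capillary electrophoresis, gain of signal versus DMSO.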

[18] = target: Retinoic acid receptor RXR-alpha (Homo sapiens) (UniProt P19793); experiment: OT_NURR1_NURR1RXRa_1440: Odyssey Thera (OT) 24-hour HEK293T Protein Complementation Assay for Nurr1/retinoid X receptor (RXR) (AID 2283386)
Method in brief: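 HEK293T cells were dosed with compound and read 24 h later by fluorescence intensity in a protein-fragment complementation format, where Nurr1–RXRα interaction reconstitutes a split reporter. Activity was fitted as gain of signal relative to DMSO baseline.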

[19] = ACEA_AR_agonist_AUC_viability: ACEA Biosciences xCELLigence Real-Time Cell Analysis on Androgen Receptor Agonism for Viability (AID 2283775)
Method in brief: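 Read-out is area under the impedance curve at 80 h post-dose in 22Rv1 cells, with DMSO as baseline and signal loss taken as reduced viability. Compounds ran in duplicate from 100 uM final.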

[20] = CCTE_Harrill_HTTr_CellCount_MCF7: CCTE's Cell Proliferation Assessment for the High-Throughput Transcriptomics (HTTr) Platform, Harrill Lab (AID 2284012);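 also: cells exposed to compound for six hours; intended direction is loss of nuclei count meaning fewer cells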
Method in brief: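 MCF-7 cells were exposed for 6 h to an eight-point dilution series; Hoechst-labeled nuclei were counted by high content imaging. Curves were fitted bidirectionally against DMSO as negative control and baseline, with signal loss indicating reduced cell count.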

Measured: AC50

Sc1nc2ccccc2s1
active: [13] 69.6 µM
not listed: [14] | [15] | [16] | [17] | [18] | [19] | [20]
inactive: all other assays above

CCCCCCC(O)CCCCCCCCCCC(=O)OC (centres undefined)
inactive: [14] | [15] | [1] | [2] | [3] | [4] | [5] | [6] | [13]

O=C1CCCCCCCCCCCCCC1
inactive: [16]

O=[N+]([O-])c1ccccc1C(F)(F)F
inactive: [16] | [17] | [15]

C=C(C)C(=O)OCC1CCCO1 (centres undefined)
inactive: [13]

CCCC(=O)OC
inactive: [16]

Cc1ccccc1S(=O)(=O)O
inactive: [7] | [8]

NC(=O)c1ccc(N)cc1
inactive: [16]

CO[Si](CCCNCCN)(OC)OC
inactive: [14] | [7] | [8] | [10] | [11] | [12]

CN(C)c1ccc(C(c2ccccc2)c2ccc(N(C)C)cc2)cc1
inactive: [3] | [4] | [5] | [6]
active: [1] 5.43 µM | [2] 7.46 µM

CC(C)(Oc1ccc(Cl)cc1)C(=O)O
active: [13] 50 µM

C[Si](C)(C)O[Si](C)(C)O[Si](C)(C)C
inactive: [7] | [8] | [9] | [18] | [10] | [11] | [19] | [12]

c1ccc2c(c1)Oc1ccccc1S2
active: [16] 63.7 µM

CCOC(=O)c1ccccc1
inactive: [16] | [17] | [7] | [8] | [9] | [18] | [10] | [11] | [19] | [12]

Nc1ccc(S(=O)(=O)Nc2cnc3ccccc3n2)cc1
inactive: [7] | [8] | [9] | [18] | [10] | [11]

CN(C)N=Nc1ccccc1
inactive: [17]

OCCOCCOCCOCCOCCO
inactive: [17]

CN(C)CCCN1c2ccccc2CCc2ccc(Cl)cc21
inactive: [20]

Oc1ccc(Cl)cc1C1CCCC1
active: [16] 8.73 µM
inactive: [20]

CCCCCC[C@@H](O)C/C=C\CCCCCCCC(=O)O
inactive: [7] | [8] | [9] | [18] | [10] | [11] | [19] | [12] | [13] | [20]

O=C(C(=O)c1ccccc1)c1ccccc1
inactive: [17] | [1] | [2] | [3] | [4] | [5] | [6]

CC(=O)OC(C)(C)Cc1ccccc1
inactive: [19] | [12] | [13]

C=C1CC[C@H]2C[C@@H]1C2(C)C
inactive: [16] | [14] | [7] | [8] | [9] | [10] | [11] | [19] | [12]

O=[N+]([O-])c1ccc2nc[nH]c2c1
inactive: [16]
